# Results filed as inconclusive are left out. The source made the active and inactive calls. Calls follow the shape of the dose curve; as a rule, active = well fitted curve in the direction sought with a large enough effect; inconclusive = small, poorly fitted or top-dose-only effect, or another doubt; inactive = no such curve, though single readings can be large or run the other way.
# Test system: 4-diphosphocytidyl-2-C-methyl-D-erythritol kinase IspE (bacterial, species not stated)
# Test: Confirmatory Assay for Inhibitors of Human Galactokinase (GALK): CDP-Me assay counterscreen
# Details: ATP depletion, Kinase-Glo luminescence; series mostly up to 115 µM
# Excerpt: NIH Molecular Libraries Probe Production Centers Network [MLPCN] NIH Chemical Genomics Center [NCGC] MLPCN Grant: R03 MH085689-01 Assay Submitter (PI): Kent Lai (University of Utah School of Medicine, 50 N Mario Capecchi Drive, Salt Lake City, UT 84132) NCGC Assay Overview The GHMP kinase family is a unique class of important enzymes that plays an essential role in many metabolic processes. It contains more than 170 protein members among which are the galactokinase (GALK) and the CMK enzymes. GALK plays a crucial role in galactose processing and is a potential therapeutic target for Classic Galactosemia (OMIM: 230400). CMK is involved for the non-mevalonate synthesis of isoprenoids precursors and natural products like sterols or ubiquinones which are important to many biological functions. […]
# NCGC Assay Protocol Summary: Three uL/well of substrate solution (15 uM ATP, 30 uM CDP-ME, 20 mM HEPES pH8.0, 5 mM MgCl2, 40 mM KCl, 1 mM DTT, 0.01% BSA final concentration) was dispensed into 1536-well, assay plates (Greiner, solid white medium-binding plates) with Aurora Discovery BioRAPTR Flying Reagent Dispenser (FRD; Beckton-Dickenson). […] After 1 min, luminescence was detected with the ViewLux plate reader (Perkin Elmer, Waltham, MA) using a 1 sec exposure time and 2x binning settings.
row,Compound,outcome
1,O=C1NC(=S)N(Cc2ccco2)C(=O)/C1=C\c1cccs1,inactive
2,COCCCn1c(N)c(C(=O)NCc2ccco2)c2nc3ccccc3nc21,inactive
